PubChem BioAssay (NCATS)
Inconclusive results are not listed. The source made the active and inactive calls. Unless noted, calls come from the whole dose curve; as a rule, active = well fitted curve in the direction sought with a large enough effect; inconclusive = small, poorly fitted or top-dose-only effect, or another doubt; inactive = no such curve, though single readings can be large; an effect the other way counts as inactive or inconclusive.

Assays:
[1] = biological target: Pyruvate kinase PKM (Homo sapiens) (UniProt P14618); assay: qHTS Assay for Activators of Human Muscle Pyruvate Kinase (AID 954; active = well fitted curve in the direction sought with a large enough effect, not every such curve was filed as active)
Chain of Pyruvate kinase PKM (Homo sapiens) (P14618 whole entry, looked up): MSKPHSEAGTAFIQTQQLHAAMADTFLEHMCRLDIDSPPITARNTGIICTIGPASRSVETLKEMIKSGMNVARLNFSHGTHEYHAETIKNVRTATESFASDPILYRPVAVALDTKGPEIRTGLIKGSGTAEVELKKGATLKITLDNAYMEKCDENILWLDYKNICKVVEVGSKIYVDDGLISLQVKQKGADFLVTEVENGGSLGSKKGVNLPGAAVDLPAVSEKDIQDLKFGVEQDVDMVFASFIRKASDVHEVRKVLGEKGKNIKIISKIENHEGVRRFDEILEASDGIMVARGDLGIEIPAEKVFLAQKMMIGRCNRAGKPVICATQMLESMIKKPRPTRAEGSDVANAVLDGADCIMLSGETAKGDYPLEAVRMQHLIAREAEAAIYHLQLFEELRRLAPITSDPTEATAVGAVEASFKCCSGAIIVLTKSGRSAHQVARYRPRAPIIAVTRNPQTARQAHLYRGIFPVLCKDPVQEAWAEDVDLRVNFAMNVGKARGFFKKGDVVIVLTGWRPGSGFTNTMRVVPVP
Method in brief: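 Reaction: 0.1 nM purified PKM2 with 0.5 mM phosphoenolpyruvate and 0.1 mM ADP, room temperature, 1 h. Readout: luciferase-based ATP luminescence after stop reagent. Activators judged against a 0.3 nM enzyme column.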

[2] = MultiTox-Fluor Cytotoxicity Assay - LYMP1-001 - Dead Cells (AID 946);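 note: cells exposed to compound for 16 h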
Method in brief: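 Seed 2500 LYMP1-001 cells/well, incubate 5 hr at 37 C; add compound, 16 hr at 37 C; add MultiTox-Fluor reagent, 60 min RT; read dead-cell fluorescence Ex/Em=485/520. Normalize to DMSO and 15 uM tetraoctylammonium bromide.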

[3] = MultiTox-Fluor Cytotoxicity Assay - LYMP1-001 - Live Cells (AID 947)
[4] = Cell Viability - LYMP1-002 - Assay at 16 hr (AID 948)
Method in brief: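 Acute cytotoxicity is scored as a concentration-dependent fall in intracellular ATP in a human lymphoblastoid line (LYMP1-002) after 16 hr compound exposure at 37 C, measured by luciferase luminescence.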

[5] = MultiTox-Fluor Cytotoxicity Assay - LYMP1-002 - Live Cells (AID 955);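 note: cells exposed to compound for 16 hours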
Method in brief: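 Read-out is live-cell protease activity (cell-permeant GF-AFC substrate, fluorescence Ex/Em=405/510), where a decrease indicates acute toxicity. Human lymphoblastoid cells were treated 16 hours at 37 C in a concentration series, and AC50 values came from standard Hill modelling.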

[6] = MultiTox-Fluor Cytotoxicity Assay - LYMP1-002 - Dead Cells (AID 960);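 note: cells exposed to compound for 16 h at 37 °C; nearly all actives have a fitted effect of over 60% in size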
Method in brief: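 LYMP1-002 cells 2500/well; 5 hr 37 C pre-incubation; compound 16 hr 37 C; MultiTox-Fluor reagent 60 min RT; dead-cell fluor Ex/Em 485/520. Norm. to DMSO (0%) vs 15 uM tetraoctylammonium bromide (100%); Hill AC50.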

[7] = MultiTox-Fluor Cytotoxicity Assay - LYMP1-003 - Dead Cells (AID 961);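 note: cells exposed to compound for 16 h at 37 °C; nearly all actives have a fitted effect of over 70% in size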
Method in brief: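 LYMP1-003 lymphoblastoid, 2500 cells/well, 5 hr settle then 16 hr cpd at 37 C; MultiTox-Fluor reagent 60 min RT; Ex/Em 485/520 dead-cell signal; norm. DMSO = 0%, 15 uM tetraoctylammonium bromide = 100%; Hill AC50.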

[8] = MultiTox-Fluor Cytotoxicity Assay - LYMP1-003 - Live Cells (AID 962);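 note: cells exposed to compound for 16 hours at 37 °C; cytotoxic hits lower the live-cell protease signal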
Method in brief: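 qHTS, 1536-well; 2500 cells/well LYMP1-003; 5 hr 37 C settle; cpd 16 hr 37 C; MultiTox-Fluor reagent 60 min RT; live-cell protease fluor. 405/510; Hill-fit AC50; tetraoctylammonium bromide pos. ctrl.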

[9] = Cell Viability - LYMP1-003 - Assay at 24 hr (AID 963)
Method in brief: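 Cells seeded at 2500/well, 5 hr at 37 C; compounds added; 24 hr at 37 C; CellTiter-Glo added, 30 min room temperature; luminescence read. Decrease in ATP taken as cytotoxicity, AC50 from Hill modelling.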

[10] = Cell Viability - LYMP1-003 - Assay at 40 hr (AID 964); note: series mostly up to about 92 µM; nearly all actives have a fitted effect of over 60% in size
Method in brief: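 Cells were seeded at 2500 per well and incubated 5 hr at 37 C. Compounds were added across a concentration series and left 40 hr at 37 C. CellTiter-Glo was added for 30 min at room temperature before luminescence reading.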

[11] = Cell Viability - LYMP2-004 (AID 966); note: nearly all actives have a fitted effect of over 65% in size
Method in brief: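 Cells seeded 2500/well, rested 5 hr at 37 C, dosed across a concentration series, incubated 24 hr at 37 C, then CellTiter-Glo added for 30 min at room temperature and luminescence read. Hill fitting gave AC50.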

[12] = Cell Viability - LYMP2-009 (AID 968); note: series mostly up to about 92 µM; nearly all actives have a fitted effect of over 55% in size
[13] = Cell Viability - LYMP2-011 (AID 969); note: nearly all actives have a fitted effect of over 60% in size
Method in brief: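 2500 cells/well, 5 hr 37 C; compound added, 24 hr 37 C; CellTiter-Glo 30 min RT; luminescence. qHTS concentration-response, Hill-equation AC50. Tetraoctylammonium bromide positive control.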

[14] = Cell Viability - LYMP2-013 (AID 970); note: series mostly up to about 92 µM; nearly all actives have a fitted effect of over 55% in size
Method in brief: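 qHTS; 2500 lymphoblastoid cells/well; 5 hr 37 C settle; cpd 24 hr 37 C; CellTiter-Glo, 30 min RT; luminescence. AC50 = Hill fit.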

[15] = Cell Viability - LYMP2-015 (AID 971); note: nearly all actives have a fitted effect of over 55% in size
Method in brief: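 Luminescent ATP read-out (CellTiter-Glo) served as the viability measure after lymphoblastoid cells were exposed to compounds for 24 hours at 37 C. Concentration-response data were fitted with the Hill equation to give AC50.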

[16] = Cell Viability - LYMP2-017 (AID 972); note: series mostly up to about 92 µM; nearly all actives have a fitted effect of over 55% in size
Method in brief: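 2500 cells/well, 5 h 37 C; cpd 24 h 37 C in complete medium; CellTiter-Glo, 30 min RT; luminescence (ATP). AC50 via Hill fit, qHTS.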

[17] = Cell Viability - LYMP2-019 (AID 973); note: nearly all actives have a fitted effect of over 55% in size
Method in brief: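 Luminescent ATP read-out (CellTiter-Glo, 30 min room temperature) served as the viability measure after 24 hr treatment of lymphoblastoid cells at 37 C. Concentration-response data were fitted to the Hill equation for AC50.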

[18] = Cell Viability - LYMP2-021 (AID 974)
Method in brief: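 Plate 2500 lymphoblastoid cells per well and incubate 5 hr at 37 C. Add compounds over a concentration range and incubate 24 hr at 37 C. Add CellTiter-Glo, wait 30 min at room temperature, read luminescence.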

[19] = biological target: Pyruvate kinase (Leishmania mexicana) (UniProt Q27686); assay: qHTS Validation Assay for Activators of Leishmania Mexicana Pyruvate Kinase (AID 959)
Chain of Pyruvate kinase (Leishmania mexicana) (Q27686 2-499 E452W): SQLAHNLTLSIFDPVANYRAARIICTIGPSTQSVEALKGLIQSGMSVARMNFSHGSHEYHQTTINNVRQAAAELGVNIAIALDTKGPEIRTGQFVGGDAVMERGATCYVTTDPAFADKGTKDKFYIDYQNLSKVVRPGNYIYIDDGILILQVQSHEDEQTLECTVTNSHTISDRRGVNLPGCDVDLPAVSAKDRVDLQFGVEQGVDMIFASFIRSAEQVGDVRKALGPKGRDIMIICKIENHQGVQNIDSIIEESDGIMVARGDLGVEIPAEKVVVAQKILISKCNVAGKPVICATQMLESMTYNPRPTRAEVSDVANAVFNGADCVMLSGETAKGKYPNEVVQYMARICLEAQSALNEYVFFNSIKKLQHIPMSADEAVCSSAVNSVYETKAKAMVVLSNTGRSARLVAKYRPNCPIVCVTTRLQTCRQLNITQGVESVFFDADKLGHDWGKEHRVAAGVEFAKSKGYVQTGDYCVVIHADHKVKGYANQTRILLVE
Method in brief: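 The enzyme is a highly purified E451W mutant of LmPYK used at 0.2 nM. It converts 0.5 mM PEP and 0.1 mM ADP over 1 h at room temperature; product ATP is quantified by luciferase luminescence relative to DMSO controls.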

Measured: Potency

Brc1c(NC2=NCCN2)ccc2nccnc12
inactive: [1]

O=c1[nH]c(=O)n([C@H]2C[C@H](O)[C@@H](CO)O2)cc1Br
not listed: [19]
inactive: all other assays above

COc1cc2c(cc1OC)-c1cc(=Nc3c(C)cc(C)cc3C)n(C)c(=O)n1CC2
inactive: [1]

CCCCOCCOCCOCc1cc2c(cc1CCC)OCO2
not listed: [1] | [19]
inactive: all other assays above

Nc1nc(N)c2nc(-c3ccccc3)c(N)nc2n1
not listed: [6] | [9] | [10] | [16]
inactive: all other assays above

C#CCN(C)CCCOc1ccc(Cl)cc1Cl
inactive: [1]

CN(C)CCCN1c2ccccc2Sc2ccc(C(F)(F)F)cc21
inactive: [1]

CN=C(NC#N)NCCSCc1nc[nH]c1C
not listed: [19]
inactive: all other assays above

Cc1scc2c1N(C(=O)CN1CCN(C)CC1)c1ccccc1NC2=O
inactive: [1]
